Reference: PubChem BioAssay (NCI)
This is part of a sample that, as a whole, favours compounds with a hit. Of some 79,000 tested, about 15% had one in any assay. Activity calls are given as the source filed them. Rule as the data show it: active = growth inhibition above about 70%; inactive = the rest.

Tests used:
[1] = NCI Yeast Anticancer Drug Screen. Data for the rad50 strain (AID 155);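 also: 0% = growth of vehicle-only cultures of the same strain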; conditions: S. cerevisiae rad50 strain growth inhibition, active compounds read high
Method in brief: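 Vehicle-treated cultures provide the reference for the growth inhibition reported for compound-exposed, repair-deficient yeast.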

[2] = NCI Yeast Anticancer Drug Screen. Data for the mec2-1 strain (AID 157); conditions: S. cerevisiae mec2-1 strain, active compounds read high
Method in brief: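 Test agents were screened against the mec2-1 yeast strain, with defined DNA repair or cell cycle alteration. Growth was scored as inhibition against vehicle-only controls.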

[3] = NCI Yeast Anticancer Drug Screen. Data for the sgs1 mgt1 strain (AID 161);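 also: 0% = growth of cultures given vehicle only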; conditions: S. cerevisiae sgs1 mgt1 strain, active compounds read high
Method in brief: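 Mutant yeast exposed to compound; growth scored against vehicle-only wells.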

[4] = NCI Yeast Anticancer Drug Screen. Data for the cln2 rad14 strain (AID 165);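 also: 0% = growth equal to vehicle treated cultures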; conditions: S. cerevisiae cln2 rad14 strain, active compounds read high
Method in brief: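 Growth of compound-exposed yeast (cln2 rad14 genotype) measured and expressed as inhibition relative to vehicle.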

[5] = NCI Yeast Anticancer Drug Screen. Data for the mlh1 rad18 strain (AID 175); conditions: S. cerevisiae mlh1 rad18 strain growth inhibition, active compounds read high
Method in brief: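 In this whole-cell yeast screen, a strain with altered DNA damage repair is challenged with compound, and its growth is measured against matched vehicle-treated controls.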

[6] = NCI Yeast Anticancer Drug Screen. Data for the bub3 strain (AID 167); conditions: S. cerevisiae bub3 mutant strain, active compounds read high
Method in brief: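 Mutant yeast screening strain plus compound; vehicle-treated cultures serve as the 0% inhibition reference.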

[7] = at 5.0 µM (retest, dose inferred, filed as 0.5)
[8] = at 50.0 µM (retest, dose inferred, filed as 5.0)

Measured: growth inhibition

Cc1cccc2c1Oc1ccccc1C2N1C(=O)/C(=C/c2cccs2)SC1=S (stereo not drawn)
inactive: [1]; [7] 1% | [1]; [8] 12% | [1]; at 50.0 µM 51.8% | [2]; [7] -23% | [2]; [8] 37% | [2]; at 50.0 µM 53.8% | [3]; [7] -6% | [3]; [8] 28% | [4]; [7] -11% | [4]; [8] 1% | [5]; [7] 2% | [5]; [8] 45% | [5]; at 50.0 µM 42.4%
active: [3]; at 50.0 µM 88% | [4]; at 50.0 µM 72.2%

COc1ccc(NC(=S)N/N=C/c2cccc(C)n2)cc1
inactive: [1]; [7] 8% | [1]; at 50.0 µM 67.4% | [2]; [7] 0% | [3]; [7] 13% | [4]; [7] 23% | [6]; [7] -22% | [5]; [7] 10%
active: [1]; [8] 98% | [2]; [8] 94% | [2]; at 50.0 µM 82.5% | [3]; [8] 90% | [3]; at 50.0 µM 86.5% | [4]; [8] 88% | [4]; at 50.0 µM 83.3% | [6]; [8] 85% | [6]; at 50.0 µM 85.9% | [5]; [8] 95% | [5]; at 50.0 µM 89.4%

COc1ccc(/C=C/c2cc(OC)c(OC)c(OC)c2)cc1O[Si](C)(C)C(C)(C)C
inactive: [1]; [7] 1% | [1]; [8] -9% | [1]; at 50.0 µM -2.65% | [2]; [7] 0% | [2]; [8] -3% | [2]; at 50.0 µM -1.75% | [3]; [7] -1% | [3]; [8] -5% | [3]; at 50.0 µM 13.6% | [6]; [7] -1% | [6]; [8] -7% | [6]; at 50.0 µM -37.5% | [5]; [7] 1% | [5]; [8] -6% | [5]; at 50.0 µM -4.45%

S=C(Nc1ccc(Cl)c(Cl)c1)N1c2ccccc2-n2cccc2C1c1cccnc1 (stereo not drawn)
inactive: [1]; [7] 49% | [2]; [7] 46% | [5]; [7] 45%
active: [1]; [8] 99% | [1]; at 50.0 µM 80.8% | [2]; [8] 99% | [2]; at 50.0 µM 84.5% | [4]; [7] 91% | [4]; [8] 94% | [4]; at 50.0 µM 84.7% | [6]; [7] 72% | [6]; [8] 89% | [6]; at 50.0 µM 84% | [5]; [8] 100% | [5]; at 50.0 µM 87.8%

CC(C)(C)OC(=O)Nc1cccc(Cl)c1
inactive: [1]; [7] 11% | [2]; [7] -4% | [2]; [8] 12% | [2]; at 50.0 µM 14.8% | [4]; [7] -2% | [4]; [8] -20% | [4]; at 50.0 µM 2.9% | [6]; [7] 46% | [6]; [8] -2% | [6]; at 50.0 µM 10.2% | [5]; [7] 4% | [5]; [8] 33%
active: [1]; [8] 71% | [1]; at 50.0 µM 73.2% | [5]; at 50.0 µM 80.5%

CC(=O)C1(C(C)=O)C2=C(C(=O)C(Cl)=C(Cl)C2=O)N2C=CC=CC21 (stereo not drawn)
active: [1]; [7] 85% | [1]; [8] 95% | [1]; at 50.0 µM 98.3% | [2]; [7] 81% | [2]; [8] 97% | [2]; at 50.0 µM 98.5% | [3]; [7] 78% | [3]; [8] 97% | [3]; at 50.0 µM 98.3% | [4]; [8] 95% | [4]; at 50.0 µM 96.8% | [5]; [7] 92% | [5]; [8] 96% | [5]; at 50.0 µM 98.2%
inactive: [4]; [7] 40%

C=CC(=O)N1C/C(=C\c2ccc([N+](=O)[O-])cc2)C(=O)/C(=C/c2ccc([N+](=O)[O-])cc2)C1
inactive: [1]; [7] 46% | [1]; at 50.0 µM 28.7% | [2]; [7] 33% | [2]; at 50.0 µM 51.5% | [3]; [7] 39% | [6]; [7] 25% | [5]; [7] 58%
active: [1]; [8] 96% | [2]; [8] 97% | [3]; [8] 97% | [3]; at 50.0 µM 87.3% | [6]; [8] 96% | [6]; at 50.0 µM 83.9% | [5]; [8] 96% | [5]; at 50.0 µM 81.5%

O=C1CN(CCN2CCOCC2)CC(=O)N2CCCCN12
inactive: [1]; [7] 1% | [1]; [8] -1% | [1]; at 50.0 µM 3.3% | [2]; [7] -2% | [2]; [8] -1% | [2]; at 50.0 µM 2.55% | [3]; [7] 3% | [3]; [8] 7% | [3]; at 50.0 µM 32.6% | [6]; [7] -6% | [6]; [8] -3% | [6]; at 50.0 µM 5.7% | [5]; [7] -1% | [5]; [8] -2% | [5]; at 50.0 µM 1.45%

[O-][n+]1c(-c2ccccc2)c(Cl)c(-c2ccccc2)n1O
active: [1]; [8] 75% | [1]; at 50.0 µM 86.3% | [2]; [8] 94% | [2]; at 50.0 µM 97% | [3]; [8] 92% | [3]; at 50.0 µM 97.6% | [6]; [8] 96% | [6]; at 50.0 µM 97.8% | [5]; [8] 95% | [5]; at 50.0 µM 97.5%
inactive: [1]; [7] 4% | [2]; [7] 0% | [3]; [7] 4% | [6]; [7] 8% | [5]; [7] 4%

CN(C)/N=N/c1nc(Cc2ccccc2)[nH]c1C(N)=O
active: [1]; [7] 98% | [1]; [8] 98% | [1]; at 50.0 µM 98.5% | [2]; [8] 99% | [2]; at 50.0 µM 94.6% | [4]; [8] 99% | [4]; at 50.0 µM 92.9% | [6]; [8] 99% | [6]; at 50.0 µM 96.5% | [5]; [7] 99% | [5]; [8] 99% | [5]; at 50.0 µM 98.8%
inactive: [2]; [7] 16% | [4]; [7] 29% | [6]; [7] 67%

C1=C(c2c(-c3ccccc3)[nH]c3ccccc23)Cc2ccccc21
inactive: [1]; [7] 3% | [1]; at 50.0 µM 12.6% | [2]; [7] 0% | [2]; at 50.0 µM 43.7% | [3]; [7] 0% | [3]; [8] 54% | [3]; at 50.0 µM 62.1% | [4]; [7] -12% | [4]; at 50.0 µM 30.2% | [5]; [7] 3% | [5]; at 50.0 µM 54.8%
active: [1]; [8] 93% | [2]; [8] 95% | [4]; [8] 93% | [5]; [8] 93%
